According to PubChem BioAssay (NCI):
This is part of a sample that, as a whole, favours compounds with a hit. Of some 83,000 tested, about 20% had one in any assay.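 48-hour exposure, single concentration, 96-well plates; percent growth endpoint where 0 means no net growth. Active: below 10.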 Unmarked numbers belong to inactive results. The source made the active and inactive calls.

Each molecule was assayed on 786-0 renal (assay: NCI-60 one-dose screen, 48 h (100 = growth as untreated, 0 = no growth, -100 = all killed)). Conditions: 10 µM unless noted.

| Compound | growth |
| --- | --- |
| CN(C)C(=S)N=Nc1c(O)[nH]c2ccccc12 | 8.93% (active) |
| NC(N)=N/N=C(/c1ccccc1)c1ccc(F)cc1 | 18.6% |
| CC(=O)c1cc2c(N)c(C(=O)Nc3cccc4ccccc34)sc2nc1C | 31.6% |
| O=c1ccccc(-c2ccc(Br)cc2)c1O | 8.52% (active) |
| CCCCC(=O)OCC1OC(n2cnc3c(=S)nc[nH]c32)C(OC(=O)CCCC)C1OC(=O)CCCC (stereo not drawn) | 20.5% |
| CC/C=C\C[C@H]1C/C=C2/C(=O)C=C[C@H]2C/C=C\CCCC(=O)O1 | 24.7% |
| CCNc1ncnc2c1cnn2C1CCCO1 (stereo not drawn) | 109% |
| C=C1C(=O)O[C@H]2[C@H]1CC/C(COC(=O)NCCc1ccc(OC)c(OC)c1)=C\CC[C@@]1(C)O[C@@H]21 | 77.7% |
| O=C(Cc1ccc(/C=C/C(=O)c2ncc[nH]2)cc1)Nc1ccc(F)cc1 | 23.7% |
| Clc1ccc2c(NCCCNc3nc(-n4ccnc4)nc4ccccc34)ccnc2c1 | 77.6% |
| CCc1nc(N)nc(N)c1C#CC(C)c1ccc(-c2ccncc2)cc1Cl (stereo not drawn) | 18.3% |
| Cc1cc2c3ccccc3ccc2[n+]2ccccc12 | 24% |
| COc1ccc(SC2c3ccc(C)cc3Oc3nc(N)c(C#N)c(N)c32)cc1 (stereo not drawn) | -95.4% (active) |
| NC(=NC1C2CC3CC(C2)CC1C3)Nc1ccc(I)cc1 (stereo not drawn) | 61% |
| CC(=O)OCCC/C(=C/c1cc2ccccc2c2ccccc12)[N+](=O)[O-] | -89.5% (active) |
| COc1cc(C(=O)/C=C/c2cccnc2Nc2ccc(Cl)cc2)cc(OC)c1OC | -83.4% (active) |
| CCOc1ccc(-n2nc(C(=O)Nc3cc(OC)c(OC)c(OC)c3)nc2-c2cc(OC)c(OC)c(OC)c2)cc1 | 77.1% |
| CC(=O)Oc1ccc(Cl)cc1CN(C(C)=O)C1CCCCC1 | 90% |
| COc1cc(-c2nn(-c3ccc(Br)cc3)cc2C(=O)O)ccc1O | 97.6% |
| COc1cc2nnc3c4cccnc4[nH]c3c2cc1OC | 7.43% (active) |

| Compound | growth |
| --- | --- |
| CCNC(=O)Oc1ccc(/C(=C(\C)c2ccc(Cl)cc2)c2ccc(OCCN(CC)CC)cc2)cc1 | 24.7% |
| CCc1nc(N)nc(N)c1C#CC(C)c1cc(-c2ccnc(C)c2)c2oc(C)nc2c1 (stereo not drawn) | 6.31% (active) |
| CC1=C(O)C(=O)C(C(C#N)(C#N)C(C#N)C#N)C1 (stereo not drawn) | 106% |
| CN(C)c1ccc(NC(=O)c2ccc(/C=C/C(=O)c3ncc[nH]3)cc2)cc1 | 47.1% |
| CN(C)c1ccc(N=Nc2ccccn2)c(O)c1 | 15% |
| O=C1C=CC(=O)N1c1ccc2c(c1)Cc1cc(F)ccc1-2 | 112% |
| CCCCn1cnc2c(Sc3c([N+](=O)[O-])ncn3C)nc(N)nc21 | 104% |
| NC(CSC(c1ccccc1)(c1ccccc1)c1ccc(Cl)cc1)C(=O)O (stereo not drawn) | 25.6% |
| Oc1ccc(N=Cc2ccccc2O)cc1 | 93.4% |
| Clc1ccc2c(NCCNc3nc(N4CCCCC4)nc4ccccc34)ccnc2c1 | -36.9% (active) |
| CCN1CCN(c2nc(NCCCNc3ccnc4cc(Cl)ccc34)c3ccccc3n2)CC1 | 30.7% |
| CCOC(=O)c1sc(Nc2ccc(Cl)cc2)nc1C | 25% |
| CN1C(=O)C2(SCC(C(=O)NCc3ccccc3)N2C(=O)C2CCCCC2)c2ccccc21 (stereo not drawn) | 101% |
| CSc1ccc(-c2ccccc(=O)c2O)cc1 | 8.4% (active) |
| CC(=O)c1cc2c(N)c(C(=O)Nc3cccc(F)c3C)sc2nc1C | 92.1% |
| COc1ccc2c(c1)C(=O)/C(=C/c1ccccn1)CC2 | 100% |
| O=C(Cc1ccc(/C=C/C(=O)c2ncc[nH]2)cc1)Nc1ccccc1 | 32.8% |
| COc1cccc2c1C(=O)c1c(O)c3c(c(O)c1C2=O)C[C@](O)(C(=O)CO)C[C@H]3O[C@@H]1C[C@@H](NC(=O)CCCN(C)C2(c3ccc(F)cc3)CC3CCC2C3)[C@H](O)[C@@H](C)O1 (stereo partly drawn) | -94.2% (active) |
| COc1cccc2c1C(=O)c1c(O)c3c(c(O)c1C2=O)C[C@](O)(C(=O)CO)C[C@H]3O[C@@H]1C[C@@H](NC(=O)CCCCCN(C)C2(c3ccc(F)cc3)CC3CCC2C3)[C@H](O)[C@@H](C)O1 (stereo partly drawn) | -92.7% (active) |

The molecules below were run on COLO 205 colon in the same assay as above. Conditions: 10 µM unless noted.

| Compound | growth |
| --- | --- |
| CN(C)C(=S)N=Nc1c(O)[nH]c2ccccc12 | 19.7% |
| NC(N)=N/N=C(/c1ccccc1)c1ccc(F)cc1 | -47% (active) |
| CC(=O)c1cc2c(N)c(C(=O)Nc3cccc4ccccc34)sc2nc1C | -27% (active) |
| O=c1ccccc(-c2ccc(Br)cc2)c1O | 22.7% |
| CCCCC(=O)OCC1OC(n2cnc3c(=S)nc[nH]c32)C(OC(=O)CCCC)C1OC(=O)CCCC (stereo not drawn) | 38.8% |
| CC/C=C\C[C@H]1C/C=C2/C(=O)C=C[C@H]2C/C=C\CCCC(=O)O1 | 6.26% (active) |
| CCNc1ncnc2c1cnn2C1CCCO1 (stereo not drawn) | 105% |
| C=C1C(=O)O[C@H]2[C@H]1CC/C(COC(=O)NCCc1ccc(OC)c(OC)c1)=C\CC[C@@]1(C)O[C@@H]21 | 12.7% |
| O=C(Cc1ccc(/C=C/C(=O)c2ncc[nH]2)cc1)Nc1ccc(F)cc1 | 20.5% |
| Clc1ccc2c(NCCCNc3nc(-n4ccnc4)nc4ccccc34)ccnc2c1 | 87.7% |
| CCc1nc(N)nc(N)c1C#CC(C)c1ccc(-c2ccncc2)cc1Cl (stereo not drawn) | 12.3% |
| Cc1cc2c3ccccc3ccc2[n+]2ccccc12 | 54.1% |
| COc1ccc(SC2c3ccc(C)cc3Oc3nc(N)c(C#N)c(N)c32)cc1 (stereo not drawn) | -66.5% (active) |
| NC(=NC1C2CC3CC(C2)CC1C3)Nc1ccc(I)cc1 (stereo not drawn) | -70.3% (active) |
| CC(=O)OCCC/C(=C/c1cc2ccccc2c2ccccc12)[N+](=O)[O-] | -85.9% (active) |
| COc1cc(C(=O)/C=C/c2cccnc2Nc2ccc(Cl)cc2)cc(OC)c1OC | -81.4% (active) |
| CCOc1ccc(-n2nc(C(=O)Nc3cc(OC)c(OC)c(OC)c3)nc2-c2cc(OC)c(OC)c(OC)c2)cc1 | 80.3% |
| CC(=O)Oc1ccc(Cl)cc1CN(C(C)=O)C1CCCCC1 | 104% |
| COc1cc(-c2nn(-c3ccc(Br)cc3)cc2C(=O)O)ccc1O | 109% |
| COc1cc2nnc3c4cccnc4[nH]c3c2cc1OC | 50.2% |

| Compound | growth |
| --- | --- |
| CCNC(=O)Oc1ccc(/C(=C(\C)c2ccc(Cl)cc2)c2ccc(OCCN(CC)CC)cc2)cc1 | -57.8% (active) |
| CCc1nc(N)nc(N)c1C#CC(C)c1cc(-c2ccnc(C)c2)c2oc(C)nc2c1 (stereo not drawn) | 0.792% (active) |
| CC1=C(O)C(=O)C(C(C#N)(C#N)C(C#N)C#N)C1 (stereo not drawn) | 105% |
| CN(C)c1ccc(NC(=O)c2ccc(/C=C/C(=O)c3ncc[nH]3)cc2)cc1 | 37.6% |
| CN(C)c1ccc(N=Nc2ccccn2)c(O)c1 | 17.3% |
| O=C1C=CC(=O)N1c1ccc2c(c1)Cc1cc(F)ccc1-2 | 94% |
| CCCCn1cnc2c(Sc3c([N+](=O)[O-])ncn3C)nc(N)nc21 | 100% |
| NC(CSC(c1ccccc1)(c1ccccc1)c1ccc(Cl)cc1)C(=O)O (stereo not drawn) | -13% (active) |
| Oc1ccc(N=Cc2ccccc2O)cc1 | 120% |
| Clc1ccc2c(NCCNc3nc(N4CCCCC4)nc4ccccc34)ccnc2c1 | -84.6% (active) |
| CCN1CCN(c2nc(NCCCNc3ccnc4cc(Cl)ccc34)c3ccccc3n2)CC1 | -22.9% (active) |
| CCOC(=O)c1sc(Nc2ccc(Cl)cc2)nc1C | 11% |
| CN1C(=O)C2(SCC(C(=O)NCc3ccccc3)N2C(=O)C2CCCCC2)c2ccccc21 (stereo not drawn) | 95.3% |
| CSc1ccc(-c2ccccc(=O)c2O)cc1 | 22.6% |
| CC(=O)c1cc2c(N)c(C(=O)Nc3cccc(F)c3C)sc2nc1C | 74.3% |
| COc1ccc2c(c1)C(=O)/C(=C/c1ccccn1)CC2 | 87.7% |
| O=C(Cc1ccc(/C=C/C(=O)c2ncc[nH]2)cc1)Nc1ccccc1 | 45.5% |
| COc1cccc2c1C(=O)c1c(O)c3c(c(O)c1C2=O)C[C@](O)(C(=O)CO)C[C@H]3O[C@@H]1C[C@@H](NC(=O)CCCN(C)C2(c3ccc(F)cc3)CC3CCC2C3)[C@H](O)[C@@H](C)O1 (stereo partly drawn) | -76.2% (active) |
| COc1cccc2c1C(=O)c1c(O)c3c(c(O)c1C2=O)C[C@](O)(C(=O)CO)C[C@H]3O[C@@H]1C[C@@H](NC(=O)CCCCCN(C)C2(c3ccc(F)cc3)CC3CCC2C3)[C@H](O)[C@@H](C)O1 (stereo partly drawn) | -63.7% (active) |
